This passage reports growth results from PubChem BioAssay (NCI).

Assay in all cases: NCI-60 one-dose screen, 48 h (100 = growth as untreated, 0 = no growth, -100 = all killed)
Conditions in all cases: 10 µM unless noted

The subject of assay [1] is SR leukemia.
The subject of assay [2] is RPMI-8226 leukemia.
In assay [3] the test system is OVCAR-8 ovarian.
Assay [4] deals with OVCAR-5 ovarian.
Assay [5] relates to OVCAR-4 ovarian.
Assay [6] concerns SK-OV-3 ovarian.
The test system of assay [7] is IGROV1 ovarian.
The test system of assay [8] is OVCAR-3 ovarian.
Assay [9] has as its system HS 578T breast.
The subject of assay [10] is NCI/ADR-RES ovarian.
Assay [11] deals with T-47D breast.
Assay [12] has as its system BT-549 breast.
Assay [13] concerns MDA-MB-435 melanoma.
Assay [14] relates to SW-620 colon.
The subject of assay [15] is HCT-116 colon.
For assay [16], the system named is HCC-2998 colon.
The subject of assay [17] is KM12 colon.
Assay [18] relates to MDA-MB-468 breast.
The test system of assay [19] is MCF7 breast.

The panel holds about 83,000 compounds, 20% with a hit somewhere; the sample as a whole holds those more often.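 Growth was measured after 48 h exposure to one concentration of compound in 96-well plates. Values under 10 count as active.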 A number with no mark means an inactive call. The source made the active and inactive calls.

For the molecule `COc1ccc(/C=C/c2nc3ccccc3c(=O)n2CC(=O)Nc2ccc(Cl)cc2)cc1`, the growth is 70.8% in assay [1]; 84% in assay [2]; 27% in assay [3]; 92.7% in assay [4]; 17.2% in assay [5]; 78.7% in assay [6]. For the same molecule, the growth was 96.5% in assay [7]; 50% in [8]; 23.3% in assay [9]; 56.1% in [10]; 66.5% in assay [11]; 63.6% in [12]. Further, the growth in [13] was 90.5%; in assay [14], 73.9%; in assay [15], 35.4%; in assay [16], 116%; in assay [17], 61.3%; in assay [18], 98%.
As to `O=C(N1c2ccccc2Sc2ccccc21)n1ccc2cccnc21`, the growth in assay [1] is 12.1%; in [2], 40.4%; in assay [3], 88.1%; in assay [4] it was 98.5%; in assay [5], 65.6%; in assay [6], 79.9%. Moreover, the growth in [7] was 72%; in [8], 82%; in [9], 70.7%; in assay [10], 57.7%; in [11] it was 27.7%; in assay [12] it was 60.2%. In addition, the growth in [13] was 19.7%; in assay [14] it was 58.4%; in [15], 34.9%; in assay [16], 85.1%; in assay [17], 49.2%; in [18], 51.8%.
Regarding `COc1ccc2[nH]c(=O)c(CSc3nccc(-c4ccc(OC)c(OC)c4)n3)cc2c1`, the growth was 23.1% in assay [1]; 14.7% in assay [2]; 16% in assay [3]; 52.4% in [4]; 8.75% (active) in [5]; 55.8% in assay [6]. Further, the growth in assay [7] is 49.8%; in [8], 41.9%; in assay [9] it was -7.63% (active); in assay [10], 23.6%; in assay [11], -2.81% (active); in assay [12], -43.8% (active). Moreover, the growth in [13] is 11.4%; in assay [14] it was 44.5%; in assay [15] it was 8.21% (active); in assay [16], 26.3%; in [17] it was 32.2%; in assay [18] it was -12.3% (active).
`COc1ccc(-c2ccc(SCC(=O)NCCc3ccc(S(N)(=O)=O)cc3)nn2)cc1`: the growth in assay [1] was 63.9%; in assay [2] it was 49.6%; in assay [3], 88.8%; in [4] it was 102%; in assay [5] it was 77.2%; in [6] it was 71.1%. Moreover, the growth in assay [7] was 82%; in assay [8], 121%; in [9], 89.8%; in assay [10] it was 100%; in assay [11] it was 51%; in assay [12], 60.5%. The growth in [13] was 92.2%; in [14] it was 103%; in assay [15], 70.4%; in assay [16], 94.9%; in assay [17] it was 96.3%; in [18] it was 33.9%.
For `Cc1cc(=O)oc2cc(OCCCOc3ccc(/C=C/C(=O)Nc4ccccc4N)cc3)ccc12`, the growth in assay [1] is 21.4%; in assay [2] it was 0.19% (active); in [3], 44.2%; in assay [4] it was 37.5%; in [5] it was 40.9%; in assay [6], 7.97% (active). The growth was 39.4% in assay [7]; 5.72% (active) in [8]; 48.3% in assay [9]; 21.3% in assay [10]; -59.7% (active) in assay [12]; 38.3% in [13]. The growth is 26.8% in assay [14]; 4.44% (active) in assay [19]; 17.2% in assay [15]; 27.3% in assay [16]; 12.6% in assay [17]; -48.1% (active) in assay [18].
Consider `COc1c(F)ccc(C(=O)Nc2ccc3nc(NC(=O)C4CCCN(S(=O)(=O)c5cccc(C(F)(F)F)c5)C4)sc3c2)c1F` (centres undefined), for which the growth in assay [1] was 38.4%; in [2], 54.4%; in [3], 94.5%; in assay [4] it was 101%; in assay [5], 74.3%; in [6] it was 102%. In addition, the growth is 77.5% in [7]; 88.1% in assay [8]; 61.1% in [9]; 84.3% in assay [10]; 48.4% in assay [11]; 54.3% in [12]. The growth in [13] was 87.1%; in assay [14], 99.9%; in [15] it was 60.7%; in assay [16], 107%; in [17], 80%; in [18], 101%.
With `O=c1[nH]c2ccc(Cl)cc2cc1CSc1nccc(-c2ccc(Cl)cc2)n1`, the growth in assay [1] is 88.6%; in [2], 71.3%; in assay [3], 42.9%; in [4], 66.4%; in [5], 38.9%; in assay [6] it was 69.2%. The growth in assay [7] is 59.3%; in assay [8] it was 86.6%; in assay [9] it was 33.8%; in assay [10], 56.7%; in assay [11], 41.6%; in [12], 23.9%. Also, the growth in assay [13] is 76.5%; in assay [14], 73.4%; in assay [15], 30.3%; in [16], 61.7%; in [17], 69.7%; in assay [18], 29.7%.
`Cc1cc(=O)oc2cc(OCCOc3ccc(/C=C/C(=O)Nc4ccccc4N)cc3)ccc12`: the growth was 26.1% in assay [1]; 1.06% (active) in [2]; 38.5% in [3]; 39.2% in [4]; 41.2% in [5]; 11.1% in [6]. In addition, the growth was 38.7% in assay [7]; 20.3% in assay [8]; 40.6% in assay [9]; 16.4% in [10]; -49.2% (active) in assay [12]; 42.7% in assay [13]. Also, the growth was 27.4% in assay [14]; 5.65% (active) in assay [19]; 16.1% in assay [15]; 37.9% in assay [16]; 13.7% in assay [17].
Take `C=C1CC[C@@H]2[C@]3(C)COC(c4cn[nH]c4-c4ccc(F)cc4)O[C@@H]3CC[C@@]2(C)[C@@H]1C/C=C1/C(=O)OCC1O` (some centres undefined): the growth in [1] is 9.73% (active); in assay [2], 0.899% (active); in [3], 1.2% (active); in assay [4] it was -42.2% (active); in [5] it was 32.9%; in [6], 46.6%. The growth in assay [7] was -31.1% (active); in assay [8] it was -68.6% (active); in assay [9], 44.8%; in [10], -45.6% (active); in [11], 11.6%; in assay [12], -93.4% (active). The growth in [13] is -62.2% (active); in assay [14], -60.7% (active); in assay [15] it was -88.9% (active); in assay [16] it was -95.3% (active); in assay [17], -44.3% (active); in [18], -82.4% (active).
For `COc1ccc(-c2nc3cc(C)ccc3n2CC(=O)N=Nc2c(O)[nH]c3ccc(Br)cc23)cc1`, the growth in assay [1] is 2.47% (active); in [2], 42%; in assay [3] it was -61.8% (active); in assay [4], -4.99% (active); in assay [5], -18.3% (active); in assay [6], 35%. Besides, the growth in assay [7] is 23.9%; in assay [8], 14.9%; in assay [9] it was 20.3%; in [10], -22% (active); in [11], -2.62% (active); in [12], -41.5% (active). Further, the growth in assay [13] is 2.16% (active); in assay [14] it was 9.98% (active); in [15], -69.6% (active); in [16] it was 22.7%; in assay [17], 11.5%; in assay [18], -46.6% (active).
